Bioassay records from PubChem.
AMA1-RON2 inh – qHTS for Inhibitors of AMA1-RON; Towards Development of Antimalarial Drug Lead: Primary Screen. Plasmodium falciparum AMA1 (3D7) - RON2 peptide interaction. AlphaScreen AMA1-biotinylated RON2 peptide binding. Potency, µM (doses to about 58.2 µM), inactives show at the top dose activity change, negative = inhibition, most hits filed as inhibitors. 0.2% of 360,000 active. AID 720542, 2013;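 note: 0% = vehicle wells and -100% = peptide control; nearly all actives have a fitted effect of over 45% in size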
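AMA1 (3D7) with his tag at 25 nM final met compounds first, then biotinylated RON2 peptide at 25 nM; detection used donor plus acceptor beads, 10 µg/mL apiece, read by AlphaScreen after 30 min at room temperature.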
Pf growth 48h – Primary qHTS for delayed death inhibitors of the malarial parasite plastid, 48 hour incubation | P. falciparum luciferase growth in erythrocytes, 48 h | Potency, µM (highest dose often 28.7 µM), inactives show top-dose activity change, negative = inhibition, hits mostly inhibitors | 5.9% of 310,000 active | AID 504832, 2011; note: % is set by controls: 0 for no effect and ±100 for the full control effect
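Firefly luciferase activity from engineered P. falciparum reports growth; inhibitors lower the luminescent signal. Cultures contained 2% hematocrit erythrocytes at 0.1% final parasitemia.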
SARS PLpro yeast – qHTS of Yeast-based Assay for SARS-CoV PLP. 0.19% of 330,000 active. S. cerevisiae expressing SARS-CoV PLpro, growth rescue. Potency, µM (top dose mostly 32.9 µM), for inactives: top-dose activity, positive = growth rescue, hits mostly activators; calls by dose curve; note: 0% is about no effect; nearly all actives have a fitted effect of over 55% in size
Pf growth 96h – Primary qHTS for delayed death inhibitors of the malarial parasite plastid, 96 hour incubation; P. falciparum luciferase reporter growth, 96 h; Potency, µM (series often up to 28.7 µM), for inactives: top-dose activity change, negative = inhibition, most hits filed as inhibitors; 6.9% of 320,000 active; note: % is set by controls: 0 for no effect and ±100 for the full control effect
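96 h incubation, 37 C, 5% CO2, of luciferase-reporter P. falciparum-infected RBCs (2% hematocrit, 0.05% parasitemia final) with test compounds; endpoint luminescence.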
* marks the source's active call; other numbers are inactive results; ? = inconclusive; nt = no result shown; [ ] = dose if it differs, or a comment. Sampled rows, rich in hits. Any-hit rate of the full collection: about 9.4%. Unless noted, calls come from the whole dose curve; as a rule, active = well fitted curve in the direction sought with a large enough effect; inconclusive = small, poorly fitted or top-dose-only effect, or another doubt; inactive = no such curve, though single readings can be large; an effect the other way counts as inactive or inconclusive. Potency is the fitted concentration of half-maximal effect.

SMILES	AMA1-RON2 inh	Pf growth 48h	SARS PLpro yeast	Pf growth 96h
COc1ccc(CCNC(=O)c2c(C)nc3ccccn23)cc1	-15%	?	-2%	12µM*
Cc1ccc(C)n1-n1c(C)nc2sc3c(c2c1=O)CCCCC3	?	12µM*	-11%	12µM*
COc1cccc(COC(=O)C2CCN(S(=O)(=O)c3ccc(C)cc3)CC2)c1OC	-2%	?	-3%	0%
C[C@@H]1C[C@H]2OC(=O)C3(CO3)[C@H]2[C@H](O)[C@]2(C)C(=O)C3OC3[C@@H]12 (stereo partly drawn)	nt	12µM*	-5%	?
COc1ccc2c(c1)[nH]c1c(=O)n(/N=C/c3ccc(OC)c(CN4CCCC4)c3)cnc12	-13%	4.1µM*	-1%	?
Cc1ccc(-c2nnc(Nc3ccc(CC(N)=O)cc3)c3ccccc23)cc1	7%	?	3%	?
Oc1ccc(CNc2ccc(F)cc2)c2cccnc12	?	?	12%	?
Cc1ccc(NC(=O)C(c2ccccc2)N2CCN(CC(=O)NC3CC3)CC2)cc1 (stereo not drawn)	-4%[11.6 µM]	13µM*	2%	?
Cc1ccc(SCC(=O)OCC(=O)NC2CCCCCCC2)cc1	29%	-23%	-6%	7%
CCO[C@@H]1OC(C(=O)N2CCN(Cc3ccccc3)CC2)=C[C@H](c2ccc(Br)cc2)[C@H]1CCCO	-20%	?	-1%	13µM*
Oc1cccc(/C=N/Nc2cc(N3CCCC3)nc(N3CCCC3)n2)c1	6%	2.9µM*	-11%	?
O=C(NCCCn1ccnc1)c1cc(-c2ccncc2)nc2ccccc12	-17%	-21%	-3%	-3%
N#Cc1ccc2c(c1)C[C@]1(CCCCN3C(=O)c4ccccc4C3=O)OC3=C(C(=O)OC4(CCCCC4)C3)C2O1	nt	?	-3%[6.58 µM]	?
O=S1(=O)CC(O)C(Nc2ccccc2)C1 (stereo not drawn)	-4%	-2%	nt	17%
CC1=CC(C)(C)N2C(=O)C3(C(C#N)=C(N)OC4=C3C(=O)CCC4)c3c(C)c(C)cc1c32 (stereo not drawn)	4%	-26%	-1%	33%
CCOc1ccc(Oc2c(/C=N/NC(=O)C3CC3)c(C)nn2-c2ccccc2)cc1	-13%[11.6 µM]	3.3µM*	-15%	?
CC1CCc2nn(CC(=O)NCc3ccc(F)cc3)cc2C1 (stereo not drawn)	0%	-2%	3%	9.3µM*
CCCc1cc(N2CCCC2)n2nc(C)c(-c3ccccc3)c2n1	26%	?	?	?
O=C(c1ccc(S(=O)(=O)N2CCCC2)cc1)N1CCC(CN2C(=O)c3cccc4cccc(c34)C2=O)CC1	0%	12µM*	0%	1.3µM*
COCCN(C(=O)CNC(=O)c1cccs1)C(C(=O)NC1CCCCC1)c1ccco1 (stereo not drawn)	-14%	3%	-1%	nt
Cc1ccccc1Nc1nn2c(=O)c3ccccc3nc2s1	0%	80%	2%	2.6µM*
COC(=O)[C@@]1(Cc2ccc(F)cc2)[C@H]2c3cc(C(=O)N4CCCC4)n(C)c3C[C@H]2CN1C(=O)c1ccccc1	-24%	nt	nt	nt
O=[N+]([O-])c1ccc(N2CCN(S(=O)(=O)c3ccccc3[N+](=O)[O-])CC2)cc1NCc1cccnc1	-9%	8.3µM*	6%	10µM*
COC(=O)Cn1ccc2cc(S(=O)(=O)N3CCCCC3)ccc21	-2%	17%	-1%	5.9µM*
Cc1ccc(-n2c(SCC(=O)Nc3cc(C)on3)nc3c(c2=O)SC(C)C3)cc1 (stereo not drawn)	-2%	0.83µM*	3%	?
SMILES	AMA1-RON2 inh	Pf growth 48h	SARS PLpro yeast	Pf growth 96h
CCN(CC)CCNC(=O)c1cc(-c2ccc(Br)s2)nc2ccccc12	-2%	nt	-4%	2%
Cn1ccc2c(N(c3ccccc3)C3CCCCC3)cc3c(c21)C1CCC3O1 (stereo not drawn)	-1%	nt	nt	nt
COCCn1c(-c2ccc(SC)cc2)nc2c1c(=O)[nH]c(=O)n2CC(C)C	0%	-49%	1%	4%
O=C(/C=C/c1ccccc1)Nc1ncn[nH]1	12%	3%	-26%	-5%
NC(=O)CS(=O)C(c1ccccc1)c1ccccc1 (stereo not drawn)	nt	-8%	2%	6µM*
O=C(Nc1ccc(Cl)cc1)OCCn1nnnc1C(c1ccccc1Cl)N1CCOCC1 (stereo not drawn)	-3%	15µM*	-13%	?
CSc1nc2c(=S)[nH]c(=S)[nH]c2s1	102%	nt	nt	nt
O=C(NCCCOc1cccc(CN2CCCCC2)c1)c1ccc(Cl)c(Cl)c1	-23%	?	-17%	2.3µM*
CCOCCc1nnc(NC(=O)c2cc(OC)c(OC)c(OC)c2)s1	-3%	-8%	-2%	nt
CCn1c(=O)c(C(=O)CN2CCN(S(=O)(=O)c3cc(C)ccc3C)CC2)c(N)n(Cc2ccccc2)c1=O	8%	?	-14%	13µM*
COc1ccc([C@@H](C)NC(=O)CCc2nnc(-c3cc(C)on3)o2)cc1	0%	19%	1%	2.9µM*
ON=C1c2cc(OCCN3CCCCC3)ccc2-c2ccc(OCCN3CCCCC3)cc21	-8%	1.7µM*	-5%	1.5µM*
CCOc1ccccc1N(CC(=O)NCCSc1ccccn1)S(=O)(=O)c1ccccc1	4%	15µM*	1%	?
CCCCNC(=S)N/N=C/c1ccccc1F	34%	48%	13µM*	0%
CC1(C)Cc2c(C#N)c(NCCN3CCOCC3)nc(-c3ccco3)c2CO1	-5%	13µM*	-1%	10µM*
CCCCc1nc2cc(C(=O)N(C)C(C)c3ccccn3)ccc2o1 (stereo not drawn)	0%	-3%	1%	22%
Cc1cc(C)nc(SCC(=O)N/N=C/c2cccn2-c2cccc(C(F)(F)F)c2)n1	-11%	9.3µM*	0%	13µM*
COc1cc(OC)c(C(=O)Nc2cc(Cl)ccc2-n2cncn2)cc1OC	3%	5.9µM*	-1%	5.9µM*
COc1ccc(-c2nc(CS(=O)CC(=O)NC(C)CCc3ccccc3)c(C)o2)cc1OC (stereo not drawn)	-9%	-13%	-3%	-18%
O=C(NC1CCCc2ccccc21)c1cn2ccccc2n1 (stereo not drawn)	0%	8%	-2%	1%
Cc1cc(C)c2nc(NNC(=O)c3ccc(S(=O)(=O)N4CCCC(C)C4)cc3)sc2c1 (stereo not drawn)	40%	?	?	2.3µM*
CC(/C=N/N1CCN(Cc2ccccc2)CC1)=C\c1ccccc1	13µM*	28%	2%	?
CC(C)C[C@H](NC(=O)c1nc[nH]c1C(=O)N[C@@H](CCCCNC(=O)OC(C)(C)C)C(=O)OC(C)(C)C)C(=O)OCc1ccccc1	112%	?	5%	3.3µM*
Nc1cc(=O)[nH]c(SCC(=O)Nc2ccc(F)c(Cl)c2)n1	-6%	nt	-7%	?
